# Bioassay records from PubChem BioAssay.
# Giardia kill: Small Molecules that selectively kill Giardia lamblia: qHTS. Giardia lamblia trophozoite viability. activity change, % at 7.66 µM, hits read low. hit rate 0.15% among 340,000; in the data active = activity change below about -80%; inconclusive = between about -30% and that limit;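 also: parasites exposed to compound for two days anaerobically before the ATP read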
#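 Anaerobic 48 hrs incubation at 37 deg C of 100 trophozoites/well with test compounds; ATPLite 1-Step luminescence, 15-30 min RT, reports cellular ATP as viability.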
# TDP1 cell noCPT: qHTS for Inhibitors of human tyrosyl-DNA phosphodiesterase 1 (TDP1): qHTS in cells in absence of CPT. DT40 Tdp1-/- hTDP1 cells, no CPT, ATP luminescence, 48 h. Potency, µM (titrated, usually from 46.2 µM), most hits filed as inhibitors. hit rate 15% among 420,000. AID 686978, 2013; also: nearly all actives have a fitted effect of over 55% in size
#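 Cells were dispensed at 400 per well, compounds added by pin tool, plates incubated ≥48 hr at 37 °C, then CellTiter-Glo added for 30 min at room temperature before luminescence reading. Line: DT40 Tdp1-/- complemented with hTDP1; camptothecin omitted.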
# ELG1 repair inh: qHTS screen for small molecules that inhibit ELG1-dependent DNA repair in human embryonic kidney (HEK293T) cells expressing luciferase-tagged ELG1; Potency, µM (highest dose often 46.1 µM), actives largely listed as inhibitors; hit rate 2.3% among 330,000; HEK293T ELG1-luciferase reporter, luminescence, 16 h; DNA damage induced by 5-fluorouridine; also: nearly all actives have a fitted effect of over 55% in size
#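 Reporter activity after DNA damage by 5-fluorouridine is monitored. Compound-treated cells incubate 16 hr at 37 °C, then ONE-Glo is added for 30 min before luminescence reading.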
# DT40 TDP1 CPT: qHTS for Inhibitors of human tyrosyl-DNA phosphodiesterase 1 (TDP1): qHTS in cells in presence of CPT | chicken DT40 Tdp1-/-;hTDP1 cells + 20 nM CPT, ATP luminescence, 48 h | Potency, µM (doses to about 46.2 µM), usual class: inhibitors | hit rate 12% among 420,000 | AID 686979, 2013; also: nearly all actives have a fitted effect of over 55% in size
#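 Chicken DT40 Tdp1-/- cells stably complemented with human TDP1 were seeded at 400 cells/well in medium containing 20 nM camptothecin, exposed to pin-transferred compounds, and grown at 37 °C for at least 48 hr. Viability was read as ATP luminescence.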
# IL-1B inflam inh: qHTS for Inhibitors of Inflammasome Signaling: IL-1-beta AlphaLISA Primary Screen. THP-1 LPS/ATP IL-1B secretion, AlphaLISA, 16 h; active compounds read low. activity change, % at 57.5 µM. hit rate 4.7% among 360,000; in the data active = activity change below about -50%; inconclusive = mostly about -30% to -49%
#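 THP-1 cells pretreated 1 hr with compounds (up to 57.5 uM final), then stimulated with LPS (250 ng/mL final) plus ATP (1.25 mM final); secreted IL-1B measured by AlphaLISA after 16 hr, decreased signal indicating inhibition.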
# TDP1 block: qHTS Assay for Inhibitors of Tyrosyl-DNA Phosphodiesterase (TDP1); Potency, µM (doses to about 130 µM), most hits filed as inhibitors; recombinant TDP1, AlphaScreen DNA substrate cleavage; Tyrosyl-DNA phosphodiesterase 1 (Homo sapiens), Q9NUW8; hit rate 0.28% among 350,000; also: nearly all actives have a fitted effect of over 40% in size
# Target sequence (Q9NUW8 whole entry, looked up): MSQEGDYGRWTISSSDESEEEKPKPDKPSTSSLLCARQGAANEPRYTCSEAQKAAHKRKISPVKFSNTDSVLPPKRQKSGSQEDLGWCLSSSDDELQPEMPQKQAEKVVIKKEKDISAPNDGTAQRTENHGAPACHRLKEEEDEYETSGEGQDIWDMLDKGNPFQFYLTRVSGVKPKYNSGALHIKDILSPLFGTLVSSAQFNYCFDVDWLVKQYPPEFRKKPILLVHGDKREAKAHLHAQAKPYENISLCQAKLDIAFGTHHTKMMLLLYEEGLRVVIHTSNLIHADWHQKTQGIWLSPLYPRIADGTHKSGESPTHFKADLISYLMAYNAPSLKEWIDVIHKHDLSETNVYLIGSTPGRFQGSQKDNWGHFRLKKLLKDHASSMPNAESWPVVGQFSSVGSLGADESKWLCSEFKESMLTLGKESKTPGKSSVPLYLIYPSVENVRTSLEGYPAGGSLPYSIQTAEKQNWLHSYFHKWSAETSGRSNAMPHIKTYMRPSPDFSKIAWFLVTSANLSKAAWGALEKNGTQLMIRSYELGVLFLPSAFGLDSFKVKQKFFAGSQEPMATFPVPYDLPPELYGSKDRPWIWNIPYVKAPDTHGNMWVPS
#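 Here, a 5' biotin and 3' phosphotyrosine-FITC DNA oligonucleotide reports Tdp1 activity: intact substrate bridges AlphaScreen beads, while cleavage leaves a 3' phosphate and drops signal. All incubations at room temperature.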
# Numbers stand for hits; - = inactive; ? = inconclusive; . = not tested or not shown; [ ] = remark or other dose. In the library only some 19% were active in any assay of this set; here they are far more common. Unless noted, calls follow the shape of the dose curve; as a rule, active = well fitted curve in the direction sought with a large enough effect; inconclusive = small, poorly fitted or top-dose-only effect, or another doubt; inactive = no such curve, though single readings can be large; an effect the other way counts as inactive or inconclusive.
SMILES,Giardia kill,TDP1 cell noCPT,ELG1 repair inh,DT40 TDP1 CPT,IL-1B inflam inh,TDP1 block
CCOc1ccc(C(=O)CSc2nnc3cc(C)c4ccccc4n23)cc1,.,-,.,-,.,-
CCc1ccc(-c2cn3c(n2)sc2cc(C(=O)NC4CCCCC4)ccc23)cc1,.,6.5µM,.,3.7µM,.,-
COC(=O)[C@@]12C[C@@H](CC(=O)NCc3ccccc3)C(=O)N(Cc3ccc4c(c3)OCO4)C1=CCC(C)(C)C2,.,16µM,.,16µM,?,.
COc1ccc(-n2cc(-c3ccccc3)c3c(NC4CCCC4)ncnc32)cc1,.,18µM,.,23µM,.,-
COc1ccc(/C=C2\SC(=S)N(CCCC(=O)Nc3cc(C)on3)C2=O)cc1OC,-,-,7.3µM,-,-,-
Cc1cccc(-c2nc(S(=O)(=O)c3ccccc3)c(N3CCOCC3)o2)c1,-,-,-,-,-,.
COc1ccc(C(=O)c2c(-c3ccc(OC)cc3)oc3ccc(-c4cc(OC)c(OC)c(OC)c4)cc23)cc1,-,9.2µM,.,7.3µM,-,.
Cc1cc(C)c2nc(N3CCN(C(=O)c4ccco4)CC3)sc2c1,-,-,?,-,-,-
COc1ccc(C2CCCN2C(=S)Nc2cccc(Cl)c2C)cc1OC (centres undefined),-,?,?,?,-,-
Cn1c(/C=C/c2cccc([N+](=O)[O-])c2)c([N+](=O)[O-])c(=O)n(C)c1=O,-,15µM,?,?,-107,.
Cc1ccn2cc(-c3cccc(NC(=O)C(C)C)c3)nc2c1,-,29µM,?,15µM,-,-
CCN(CC)c1ccc(NC(=O)CN2CCN(S(=O)(=O)c3cc(Cl)ccc3OC)CC2)cc1,-,16.4µM,?,?,-,-
COc1ccc(C(C#N)c2cnccn2)cc1OC (centres undefined),-,-,-,-,-,-
Cc1c(C(=O)NCc2cccnc2)sc2nc(-c3ccccc3)cn12,-,16µM,?,-,-,.
Cc1ccc(N2C(=O)C3N=NN(CC(=O)N4N=C(c5ccccc5)CC4c4ccccc4)C3C2=O)cc1 (centres undefined),-,-,-,-,-,-
C[C@@H]1ON(C)[C@H]2C[C@H]3c4cc(-c5cccc(F)c5)ccc4CCN3C(=O)[C@@H]12,-,?,.,?,-,.
COc1ccccc1-c1nc(N2CCOCC2)c2ccccc2n1,.,-,.,-,.,.
Cc1ccc(C)c2[nH]c(=O)c(C(c3nnnn3Cc3ccccc3)N3CCc4ccccc4C3)cc12 (centres undefined),-,-,-,21µM,-,-
COCCCNCCCOc1ccc(C(C)(C)c2ccccc2)cc1,-,18µM,-,?,?,-
COc1ccc(C(=O)Nc2ccccc2C(=O)Nc2cc(C)ccn2)cc1,-,18µM,?,?,-,.
CC(C)(C)c1ccc(C(=O)Nc2ccc(Oc3cccnc3)nc2)cc1,-,13µM,2.1µM,?,-73,-
Brc1ccc(-c2ccc(/C=N/Nc3nncc(-c4ccccc4)n3)o2)cc1,-,18µM,?,?,-,-
Cc1nc(N)sc1-c1csc(Nc2ncccn2)n1,-,18µM,?,16µM,-81,89µM
Cc1cc(NCc2ccccc2)n2ncnc2n1,-,11.6µM,-,?,-,-
CCCCOc1ccc(C2c3c(oc4ccc(C)cc4c3=O)C(=O)N2CCCN(C)C)cc1OCC (centres undefined),.,-,.,-,.,-
SMILES,Giardia kill,TDP1 cell noCPT,ELG1 repair inh,DT40 TDP1 CPT,IL-1B inflam inh,TDP1 block
N=C(N)SCc1ccc(Cl)cc1Cl,-,18.4µM,10.3µM,23.1µM,-100.5,-
Cc1cc(C)c2c(=O)n(CC(=O)Nc3cccc(F)c3)sc2n1,-,2.3µM,?,2.3µM,-,.
COc1cccc(Cn2c(=O)n(Cc3ccccc3)c(=O)c3c2c2cc(OC)ccc2n3C)c1,.,-,.,-,.,-
CCCCc1nn2c(=O)cc(COC(=O)c3ccccc3NC(=O)c3ccccc3OC)nc2s1,.,-,.,-,.,-
Cc1cccc(N2CCN(C(=O)c3cccc(N4C(=O)C5CC=CC(C)C5C4=O)c3)CC2)c1C (centres undefined),-,23µM,23µM,?,-,-
COc1ccc(OC)c(CCNC(=O)CS(=O)(=O)Cc2nc(-c3ccccc3Cl)oc2C)c1,-,?,20.6µM,?,-52.5,-
CCCCc1ccc(NC(=O)CN2C(=O)C3CCCCC3C2=O)cc1 (centres undefined),-,?,-,?,-76,-
CCOc1ccccc1NC(=O)c1c(NC(=O)c2ccccc2C)sc2c1CCC(C)C2 (centres undefined),.,-,.,-,.,-[12.3 µM]
Cc1ccccc1C(=O)NC(C)c1nnc2n1CCN(Cc1ccc(F)cc1)CC2 (centres undefined),.,-,.,-[9.04 µM],.,.
C=Cc1ccc(Cn2nc(-c3ccccc3)ccc2=O)cc1,-,-,-,?,-,.
CC(=O)c1cn(CCOc2ccc(F)cc2)c2ccccc12,-,?,-,15µM,-,.
CCCC1NC(=O)c2cccnc2-n2c1nc1cc(C)cc(C)c1c2=O (centres undefined),.,?,.,?,-,.
Cc1ccc(S(=O)(=O)NC[C@H]2O[C@@H](n3ccc(N)nc3=O)[C@H](O)[C@@H]2O)s1,.,-,.,-,-,.
COc1cc(C(=O)NCCc2ccc3c(c2)OCO3)cc(OC)c1OC,-,?,.,?,-,.
C=CCn1c(SCC(=O)NCCCC)nc2scc(-c3ccco3)c2c1=O,-,?,?,?,-68,-
Cc1ccc(C(=O)C2CCOC(C)(C)C2)cc1 (centres undefined),-,-,-,-,-,-
Cc1ccc(-c2noc(CCC(=O)NC3CCCc4ccccc43)n2)cc1 (centres undefined),-,2.31µM,?,9.2µM,-,-
CCOC(=O)C1(Cc2cccc(Cl)c2)CCCN(C(=O)c2cc(C)[nH]n2)C1 (centres undefined),-,-,-,-,-,-
Cc1cc(C)c(OCCN(C)C)c(Cl)c1,-,-,-,-,-,-
Cc1cccc(N2CCN(C(=O)c3ccc4c(c3)NC(=O)C(CSCc3cccc(F)c3)N4)CC2)c1C (centres undefined),.,.,-,.,.,-
Cc1cccc(C(=O)NC2(C(F)(F)F)N=C(c3ccccc3)N(C3CCCCC3)C2=O)c1 (centres undefined),.,-,.,-,.,-
COc1cc2c(NC3CCN(C)CC3)nc(N3CCCCC3)nc2cc1OCCCN(C)C,.,10µM,.,4µM,.,.
CCC[C@H](NC(=O)[C@H](CC(C)C)N(C)C(=O)CNC(=O)[C@@H](NC(=O)[C@H](Cc1ccccc1)NC(=O)[C@H](CCCCN)NC(=O)[C@@H](N)CC(=O)O)C(C)C)C(N)=O,.,.,.,.,.,-
Cc1ccccc1C(=O)Nc1cccc(N)c1,-,-,?,-,-,-
Cc1ccccc1-c1csc(C(C)(O)c2cccnc2)n1 (centres undefined),.,?,.,?,-,.
